Reference: paper PMC4336329 (PLoS ONE, 2015)
In all, about 310,000 compounds went through this assay and about 14,000 (4.5%) showed an effect of 50% or more. Effects have a minus sign here. Only a selection was taken, and strong results are over-represented in it overall.

The compounds below were run against human ether-à-go-go-related gene (hERG) potassium channel (human, UniProt Q12809) (assay: primary screen, population patch clamp on CHO cells stably expressing hERG; higher = less effect of the substance).
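Also: peak tail current of the secondary pulse compared with the same well before compound.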

Sequence of human ether-à-go-go-related gene (hERG) potassium channel (Q12809 whole entry, looked up): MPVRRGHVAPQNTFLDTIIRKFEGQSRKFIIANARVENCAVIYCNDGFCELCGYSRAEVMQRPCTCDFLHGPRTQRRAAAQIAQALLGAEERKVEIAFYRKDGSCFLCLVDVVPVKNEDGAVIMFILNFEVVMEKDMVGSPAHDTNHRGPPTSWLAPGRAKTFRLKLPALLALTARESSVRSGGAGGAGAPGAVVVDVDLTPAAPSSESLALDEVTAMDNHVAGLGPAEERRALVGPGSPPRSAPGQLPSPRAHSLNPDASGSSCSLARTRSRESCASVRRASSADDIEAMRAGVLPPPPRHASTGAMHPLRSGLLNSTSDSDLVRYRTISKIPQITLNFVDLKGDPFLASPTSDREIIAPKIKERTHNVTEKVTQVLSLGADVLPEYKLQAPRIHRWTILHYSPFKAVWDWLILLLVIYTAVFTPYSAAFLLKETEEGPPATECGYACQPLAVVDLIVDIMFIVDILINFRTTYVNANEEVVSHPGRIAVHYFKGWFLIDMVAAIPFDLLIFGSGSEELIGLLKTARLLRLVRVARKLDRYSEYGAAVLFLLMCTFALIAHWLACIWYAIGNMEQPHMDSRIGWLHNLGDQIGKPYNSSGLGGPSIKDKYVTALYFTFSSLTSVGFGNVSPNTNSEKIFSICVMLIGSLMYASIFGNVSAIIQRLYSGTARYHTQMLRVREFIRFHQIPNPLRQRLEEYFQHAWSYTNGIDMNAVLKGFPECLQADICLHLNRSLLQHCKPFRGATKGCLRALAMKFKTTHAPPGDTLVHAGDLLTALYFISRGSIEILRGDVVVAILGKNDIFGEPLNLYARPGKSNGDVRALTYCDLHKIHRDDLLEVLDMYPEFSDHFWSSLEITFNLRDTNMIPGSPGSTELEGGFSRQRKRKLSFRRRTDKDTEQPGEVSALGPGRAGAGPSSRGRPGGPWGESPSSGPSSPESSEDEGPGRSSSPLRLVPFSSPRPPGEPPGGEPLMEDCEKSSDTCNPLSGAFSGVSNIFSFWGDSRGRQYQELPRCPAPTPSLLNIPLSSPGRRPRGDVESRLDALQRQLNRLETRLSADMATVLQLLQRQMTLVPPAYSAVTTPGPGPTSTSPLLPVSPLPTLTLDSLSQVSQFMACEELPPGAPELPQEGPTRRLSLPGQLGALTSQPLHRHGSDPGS

SMILES	hERG current change (%, negative = inhibition) at 10uM
O=C(NC1CCN(Cc2ccc(F)cc2)CC1)c1ccccc1	-50.2%
CCOC(=O)c1cccc(NC(=O)COc2ccc([N+](=O)[O-])cc2)c1	-68%
O=C(CNC(=O)c1cccs1)NCC(=O)OCc1ccc(F)cc1	-13.1%
O=C(COc1ccccc1)N1CCc2ccccc2C1	10%
CCN(CC)CC(=O)N1c2ccccc2Sc2ccc(Cl)cc21.Cl	-10.3%
COc1ccc(CN(Cc2ccccn2)S(=O)(=O)c2ccc(-n3cnnn3)cc2)cc1	-72.7%
COc1ccc(CCNC(=O)c2cc(S(=O)(=O)N(C)C)ccc2N2CCCC2)cc1	4.26%
O=[N+]([O-])c1ccc(CSc2nc3ncc(Br)cc3[nH]2)cc1	6.04%
OC1(c2ccc(F)cc2)CCN(Cc2cccnc2)CC1	4.22%
Cn1c(=O)c2c(ncn2CCOc2ccc(F)cc2)n(C)c1=O	12.3%
COc1ccc(Br)cc1C(=O)N/N=C/c1cccnc1	-8.72%
CCN1CCCC1CN(Cc1cc2ccc(C)cc2[nH]c1=O)C(=S)Nc1ccc(OC)cc1OC (stereo not drawn)	-74.5%
COc1ccc(CCC(=O)NCc2cn3ccccc3n2)cc1	-2.46%
O=C(c1ccc([N+](=O)[O-])cc1)N1CCc2ccccc2C1	-44.7%
CCOc1cccc2sc(N(CCCN(C)C)C(=O)c3ccc(S(=O)(=O)N4CCc5ccccc5C4)cc3)nc12.Cl	13.7%
N#Cc1cccc(S(=O)(=O)N2CCN(c3ccnc4cc(Cl)ccc34)CC2)c1	-70.7%
O=C(Nc1ccc(F)cc1)N(CCCN1CCOCC1)Cc1cc2cc3c(cc2[nH]c1=O)OCCO3	-25.1%
COc1c(O)cccc1[C@@H](O)C1CCN(CCc2ccc(F)cc2)CC1	-55.8%
Brc1ccc(OCCCCN2CCCCC2)cc1	-53.6%
Cc1cc(C)n(CCNC(=O)C2CCC(=O)N(Cc3ccc(Cl)cc3)C2)n1 (stereo not drawn)	15.2%
Cc1ccc2oc(C(=O)N(C)Cc3ccc(C)o3)c(C)c2c1	10.6%
c1coc(CNc2ncnc3sc4c(c23)CCCCC4)c1	-39.4%

SMILES	hERG current change (%, negative = inhibition) at 10uM
O=C(CNC(=O)c1ccc(Br)o1)NCc1ccccc1Cl	1.15%
CC(Oc1ccc(Cl)cc1)C(=O)NCCCn1ccnc1 (stereo not drawn)	-7.09%
Cc1cccc(Sc2nc(-c3ccccc3)ncc2C(=O)O)c1	11.7%
Cc1ccc(S(=O)(=O)N(C)C)cc1NC(=O)COC(=O)CCC1CCCC1	-18.5%
CCCCCCCNC1=CC(=O)CC(c2ccco2)C1 (stereo not drawn)	-76.9%
Cc1c(N=Cc2nc3ccccc3[nH]2)c(=O)n(-c2ccccc2)n1C	5.52%
O=c1c2ccccc2sc2ccc(NCCCN3CCOCC3)cc12	-54.2%
CN(Cc1ccccc1)C(=S)Nc1cccnc1	9.05%
Cc1ccc(C(=O)Nc2ccc(Br)c(C(F)(F)F)c2)cc1	4.38%
Cc1ccc2c(c1)C1CN(C)CCC1N2C(=O)COc1ccc(N(C)C(=O)c2ccccc2)cc1 (stereo not drawn)	-11.6%
Cc1cc(=O)oc2cc(Oc3ccc([N+](=O)[O-])cc3C(F)(F)F)ccc12	-15%
O=C(COC(=O)CCCc1c[nH]c2ccccc12)Nc1ccc2c(c1)OCO2	15.1%
COc1ccc2[nH]cc(C(=O)CN(C)C)c2c1	9.06%
CCN(CC)c1ccc(CNCCc2ccc(F)cc2)cc1.Cl	-58.8%
COc1ccc(OC)c(NC(=O)c2ccccc2NC(=O)c2ccco2)c1	-75.6%
O=C(O)CN1C(=O)/C(=C\c2cc([N+](=O)[O-])ccc2OCc2ccccc2Cl)SC1=S	29.4%
CC(C)Oc1ccc(/C=C(\NC(=O)/C=C/c2ccco2)C(=O)NCCc2nc3ccccc3[nH]2)cc1	-28.6%
C/C=C/n1ccnc1CC(O)(c1ccccc1)c1ccc(C)cc1 (stereo not drawn)	-22.5%
Cc1ccc(-c2noc(CCC(=O)NCc3ccccc3CN3CCOCC3)n2)cc1	-36.5%
Brc1ccc(-c2nnc3n2-c2ccccc2CC3)cc1	-41.3%
O=C(CSc1nc(C(F)(F)F)cc(=O)[nH]1)Nc1nccs1	18.5%
CC1CCCCN1C(=S)NC(=O)c1cc(Br)ccc1Cl (stereo not drawn)	4.09%

SMILES	hERG current change (%, negative = inhibition) at 10uM
O=C(NCC1CCCCC1)c1ccc([N+](=O)[O-])cc1	-16%
COc1ccccc1CNC(=O)CN(C)CC(=O)Nc1cccc(F)c1	4.16%
CCOc1ccc(-c2nc(CN3CCCCC3CCn3cccn3)c(C)o2)cc1 (stereo not drawn)	-71.5%
CCOc1ccc(NS(=O)(=O)c2ccc(C(=O)N3CCN(C(C)=O)CC3)cc2)cc1	26.6%
O=C(Nc1nc(-c2ccccc2)cs1)c1ccc2c(=O)n3c(nc2c1)CCCCC3	-23.8%
O=C(NCC1CCCCC1)c1cccc([N+](=O)[O-])c1	9.98%
Cn1nccc1C(=O)N1CCC(Cc2ccccc2)CC1	-9.69%
COc1ccc(CSC2=NCCN2)cc1Cl.Cl	-18.2%
CCOC(=O)c1cnn(CCOC(=O)c2ccccc2F)c1NC(=O)c1ccccc1F	-15.6%
Br.CCn1c(=N)n(CC(=O)c2ccco2)c2ccccc21	-3.75%
O=C(Nc1ccc(Cl)c(S(=O)(=O)N2CCOCC2)c1)[C@@H]1CCCN1C(=O)c1cccs1	-57.6%
COc1ccc(CSc2nnnn2C)cc1F	-6.74%
Cn1c(CNC(=O)CNC(=O)Cc2ccc(Cl)cc2)cc(=O)n(C)c1=O	18.9%
Cc1cc(=O)c2cc(Br)ccc2n1CC(=O)NCc1ccccc1	-12.8%
Cc1ccc(S(=O)(=O)c2nc(-c3ccccc3)oc2NCCN2CCOCC2)cc1	3.12%
CN1CCN(CC(=O)N2c3ccccc3Sc3ccccc32)CC1	-13.7%
O=C(CSc1ccc([N+](=O)[O-])cc1)NCC1CCCCC1	-15%
Cc1cccc2cc(COC(=O)C(C)C)c(=O)[nH]c12	-69.3%
O=C(CSc1ccccc1Cl)NC1CCCc2ccccc21 (stereo not drawn)	-1.17%
CCOC(=O)COc1cc(OCC(=O)OCC)c2c(=O)cc(-c3ccccc3)oc2c1	-62.6%
Cc1cc(NC(=O)CN2CCCC(C)C2)no1.O=C(O)C(=O)O (stereo not drawn)	10.7%
CCCCn1c(-c2csc3ccccc23)n[nH]c1=S	12.8%

SMILES	hERG current change (%, negative = inhibition) at 10uM
COc1ccc(C2C(C#N)=C(N)N(c3sc4c(c3C#N)CCCC4)C3=C2C(=O)CC(C)(C)C3)cc1 (stereo not drawn)	-2.99%
CCOC(=O)C1(CCCc2ccccc2)CCN(C(=O)Cn2nc(C)nc2C)CC1	-24.6%
COc1ccc(NC(=S)NC(=O)/C=C/c2ccco2)cc1	-4.31%
Cc1ccc(C(=O)N2CCCC(CCC(=O)N3CCN(c4ccccn4)CC3)C2)cc1 (stereo not drawn)	-9.9%
O=C(Nc1ccccc1F)C(=O)c1cn(CC(=O)N2CCCCC2)c2ccccc12	13.8%
CS(=O)(=O)Nc1ccc(C(=O)N2CCCCC2)cc1	-3.35%
Cc1cc(N/N=C\c2ccccc2)nc(-c2ccccc2O)n1	4.95%
CN(c1ccccc1)S(=O)(=O)c1ccc(Cl)c(C(=O)NCC(c2ccco2)N2CCCC2)c1 (stereo not drawn)	-50.9%
Cn1c(N)c(C(=O)COC(=O)c2ccco2)c(=O)n(C)c1=O	5.09%
CCOc1ccc(NC(=O)C(=O)NCCN2CCN(S(=O)(=O)c3ccccc3)CC2)cc1	-8.75%
Cc1ccc(S(=O)(=O)N(C)c2ccc(OCC(=O)Nc3nc4ccccc4s3)cc2)cc1	17.8%
C#Cc1ccc(CN2CCN(CCc3ccccc3)C(CCO)C2)cc1 (stereo not drawn)	-58.8%
Cl.c1ccc(CCn2nnnc2C(c2cccs2)N2CCN(Cc3ccc4c(c3)OCO4)CC2)cc1 (stereo not drawn)	-24.1%
O=C(c1ccc([N+](=O)[O-])cc1)N1CCSC1c1ccccc1Cl (stereo not drawn)	7.77%
COc1ccc(N2CCN(C(=O)CCCC3=NS(=O)(=O)c4ccccc4N3)CC2)cc1	-7.68%
COc1ccc(S(=O)(=O)NCC(=O)N(CC(=O)NCc2ccco2)Cc2ccc(F)cc2)cc1	1.94%
NC(=O)C1CCN(C(=O)c2cc(S(=O)(=O)N3CCOCC3)c(Cl)cc2Cl)CC1	8.61%
O=C(c1ccc2c(c1)OCO2)C1CCCN(Cc2cccn2-c2cccnc2)C1 (stereo not drawn)	-58.3%
COc1ccc([N+](=O)[O-])c(OC)c1C(=O)NC(=O)Nc1nc(C)cc(C)n1	18%
Nc1c(C(=O)CCC(=O)O)oc2ccc(Cl)cc12	-9.4%
CCOC(=O)c1ccc(NC(=S)NCCc2ccccc2)cc1	4.14%
